This passage reports growth results from PubChem BioAssay (NCI).

About 83,000 compounds went through this panel and 20% of them were active in at least one assay; those are over-represented in the sample as a whole.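 Testing used 96-well plates and a 48-hour single-concentration exposure. Example: -40 means 40% of the starting cells died.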 Unmarked numbers belong to inactive results. Active and inactive are the calls of the source. Rule for the calls: active = growth percent below 10; inactive = the rest.

Test systems include SK-MEL-2 melanoma; SN12C renal; UO-31 renal; TK-10 renal; ACHN renal; CAKI-1 renal; A498 renal; CCRF-CEM leukemia; MOLT-4 leukemia.
Holding throughout (test): NCI-60 one-dose screen, 48 h (100 = growth as untreated, 0 = no growth, -100 = all killed)
Common to all, as to conditions: 10 µM

For `Cc1ccc(/C(CS(=O)(=O)c2ccc(C)cc2)=N\O)cc1`, the growth in the experiment on SK-MEL-2 melanoma was 104%; with SN12C renal, 89.3%; in the experiment with UO-31 renal, 93%; in the experiment on TK-10 renal it was 82.7%; in the experiment with ACHN renal, 91.7%; with CAKI-1 renal it was 92.4%. Moreover, the results for the growth in the experiment with A498 renal, in the experiment on CCRF-CEM leukemia and in the experiment with MOLT-4 leukemia were 92.2%, 86.7% and 102%, respectively.

With `Nc1ncc(-c2ccc(C(F)(F)F)cc2)c(NC2CCCCCC2)n1`, the growth was 0.455% (active) with SK-MEL-2 melanoma; 29.9% with SN12C renal; 23.6% with UO-31 renal; 36.9% in the experiment on TK-10 renal; 16.4% in the experiment on ACHN renal; 55.8% with CAKI-1 renal. For the same compound, the growth is 58.8% in the experiment on A498 renal, 31.1% with CCRF-CEM leukemia and 57.5% in the experiment on MOLT-4 leukemia.

As for `Cc1nn2c(/C=C3/C(=O)Nc4ccc(Cl)cc43)c(-c3ccccc3)nc2s1`, the growth in the experiment with SK-MEL-2 melanoma is 32.7%; in the experiment with SN12C renal, 52.7%; in the experiment on UO-31 renal, 29.6%; in the experiment on TK-10 renal it was 6.61% (active); with ACHN renal it was 30.1%; in the experiment on CAKI-1 renal, 53.4%. For the same compound, the values for the growth in the experiment with A498 renal, in the experiment on CCRF-CEM leukemia and in the experiment on MOLT-4 leukemia were 43.8%, 50.7% and 57.2%, respectively.

As for `Nc1nc2c(ncn2C2OC3COP(=O)(O)OC4C(COP(=O)(O)OC2C3O)OC(n2cnc3c(N)ncnc32)C4O)c(=O)[nH]1` (stereo not given), the growth was 115% in the experiment with SK-MEL-2 melanoma; 106% with SN12C renal; 104% with UO-31 renal; 112% with TK-10 renal; 105% with ACHN renal; 100% with CAKI-1 renal. Also, the growth was 5.1% (active) in the experiment with A498 renal, 97.8% in the experiment with CCRF-CEM leukemia and 92.8% in the experiment with MOLT-4 leukemia.

As to `O=C(NC1CCN(Cc2ccccc2)CC1)c1cc(-c2ccncc2)nc2ccc(Cl)cc12`, the growth with SK-MEL-2 melanoma was 44.1%; in the experiment on SN12C renal it was 27.3%; in the experiment on UO-31 renal it was 11.9%; in the experiment on TK-10 renal, 61.4%; with ACHN renal it was 19.9%; in the experiment with CAKI-1 renal, 13.4%. For the same compound, the results for the growth in the experiment on A498 renal, with CCRF-CEM leukemia and with MOLT-4 leukemia were 11%, 2.77% (active) and 7.58% (active), respectively.

For `CCCCCCCC/C=C/CCCCCCCCC1=NCCN1CCO`, the growth is 95.1% in the experiment with SK-MEL-2 melanoma; 64.1% in the experiment on SN12C renal; 38.5% in the experiment with UO-31 renal; 124% in the experiment on TK-10 renal; 58.7% with ACHN renal; 80.5% in the experiment with CAKI-1 renal. Further, the growth is 84.7% in the experiment on A498 renal, 19.7% in the experiment on CCRF-CEM leukemia and 34.3% in the experiment on MOLT-4 leukemia.

`O=C(NCCCl)c1cc(Cl)cc(Cl)c1`: the growth is 117% in the experiment on SK-MEL-2 melanoma; 97% in the experiment on SN12C renal; 84% in the experiment on UO-31 renal; 117% in the experiment with TK-10 renal; 107% in the experiment with ACHN renal; 96.8% with CAKI-1 renal. In addition, the values for the growth in the experiment on A498 renal, in the experiment on CCRF-CEM leukemia and in the experiment on MOLT-4 leukemia were 80.9%, 97.2% and 105%, respectively.

`O=NN(CC(=O)N/N=C/C=C\c1ccccc1)CC(=O)N/N=C/C=C/c1ccccc1`: the growth is 111% in the experiment with SK-MEL-2 melanoma; 78.1% in the experiment with SN12C renal; 91.9% in the experiment on UO-31 renal; 131% in the experiment with TK-10 renal; 86.4% with ACHN renal; 91.3% with CAKI-1 renal. Moreover, the figures for the growth in the experiment with A498 renal, in the experiment with CCRF-CEM leukemia and in the experiment with MOLT-4 leukemia were 105%, 94.9% and 96.9%, respectively.

`COc1ccc(Nc2ccnc(N3CCN(c4ccnc5cc(Cl)ccc45)CC3)n2)cc1`: the growth with SK-MEL-2 melanoma is -19.3% (active); with SN12C renal, 14.1%; in the experiment with UO-31 renal, -1.7% (active); in the experiment on TK-10 renal, 4.85% (active); in the experiment on ACHN renal, 11.2%; with CAKI-1 renal, 6.78% (active). The growth was -6.15% (active) in the experiment with A498 renal, 2.09% (active) with CCRF-CEM leukemia and -48.9% (active) in the experiment on MOLT-4 leukemia.

Take `O=C(OCc1ncc(-c2ccc(C(F)(F)F)cc2)c(NC2CCCCCC2)n1)c1c(F)c(F)c(F)c(F)c1F`: the growth in the experiment with SK-MEL-2 melanoma is 54.6%; in the experiment on SN12C renal, 54.1%; in the experiment on UO-31 renal, 28.3%; in the experiment on TK-10 renal, 63.2%; in the experiment on ACHN renal it was 27.8%; in the experiment with CAKI-1 renal it was 89.6%. The growth was 102% in the experiment on A498 renal, 15.7% in the experiment on CCRF-CEM leukemia and 79.1% with MOLT-4 leukemia.

For `Oc1ccccc1-c1nnc(Cn2c(Cc3cccc4ccccc34)nc3ccccc32)o1`, the growth in the experiment on SK-MEL-2 melanoma was 83.1%; in the experiment with SN12C renal, 94.5%; in the experiment on UO-31 renal it was 63%; with TK-10 renal, 99.2%; in the experiment on ACHN renal it was 93.9%; in the experiment on CAKI-1 renal, 94.3%. The growth in the experiment with A498 renal is 106%; in the experiment with CCRF-CEM leukemia, 99.4%; in the experiment on MOLT-4 leukemia, 90.9%.

As to `C[C@]12CC[C@H]3[C@@H](CC=C4C[C@@H](O)CC[C@@]43C)[C@@H]1CC[C@@H]2C(=O)C/C=N/O`, the growth with SK-MEL-2 melanoma is 95.9%; in the experiment with SN12C renal it was 91.7%; in the experiment with UO-31 renal, -94.6% (active); with TK-10 renal, 99.5%; in the experiment on ACHN renal, 89.4%; with CAKI-1 renal it was 83.2%. The growth is 90.1% in the experiment with A498 renal, 71.8% with CCRF-CEM leukemia and 69.2% in the experiment with MOLT-4 leukemia.

With `CCNC(=S)NN`, the growth is 128% with SK-MEL-2 melanoma; 81.7% in the experiment on SN12C renal; 68.4% in the experiment with UO-31 renal; 130% in the experiment with TK-10 renal; 96.4% with ACHN renal; 90.1% with CAKI-1 renal. For the same compound, the growth in the experiment on A498 renal is 91.2%; in the experiment on CCRF-CEM leukemia, 46.2%; in the experiment on MOLT-4 leukemia, 73.3%.

As for `CCc1nn2c(-c3cc(OC)c(OC)c(OC)c3)c(-c3cc(OC)c(OC)c(OC)c3)nc2s1`, the growth with SK-MEL-2 melanoma was 44.5%; with SN12C renal it was 85.9%; in the experiment with UO-31 renal it was 81.7%; with TK-10 renal, 73%; with ACHN renal it was 74%; with CAKI-1 renal it was 71.4%. Moreover, the growth in the experiment with A498 renal was 88.6%; in the experiment on CCRF-CEM leukemia it was 80.8%; in the experiment on MOLT-4 leukemia, 95.9%.

`C=CCOc1ccc2c(c1)CC[C@@H]1[C@@H]2CC[C@]2(C)C(=O)/C(=N/O)C[C@@H]12`: the growth in the experiment on SK-MEL-2 melanoma is 54.6%; in the experiment on SN12C renal, 39.3%; in the experiment with UO-31 renal, 27.6%; with TK-10 renal, 9.46% (active); in the experiment on ACHN renal, 30.4%; in the experiment on CAKI-1 renal it was 10.7%. Moreover, the growth in the experiment on A498 renal was 50.2%; in the experiment with CCRF-CEM leukemia it was 6.37% (active); in the experiment on MOLT-4 leukemia it was -31.7% (active).
